Screening results as filed in PubChem.
ATXN viability: cell viability loss in ATXN counter-screen; S2 cells (HEK-293 line with an ATXN2-luciferase reporter) viability, CellTiter-Fluor protease fluorescence, 24 h; Potency, µM (titrated, usually from 56.7 µM), actives largely listed as cytotoxic; actives 0.49% (n = 400,000); AID 651635; note: nearly all actives have a fitted effect of over 40% in size
HepG2 viability: kills HepG2 cells in TGF-b inhibitor counter-screen; AID 588856; HepG2 CAGA-GFP viability, ATP luminescence, 18 h; actives 0.76% (n = 410,000); Potency, µM (doses to about 46.1 µM), inactives show at the highest dose activity change, negative = cytotoxicity, actives largely listed as cytotoxic
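HepG2 CAGA-GFP cells (1000/well, DMEM with 1% FBS) received compound, then TGF-beta at 500 pg/mL final, and were incubated 18 hours at 37 degrees C. Viability was read by CellTiter-Glo luminescence. Media-only wells were set as complete cell-killing and DMSO as no toxicity.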
ATXN2 expr inh: inhibitors of ATXN2 expression. Potency, µM (titrated, usually from 57 µM), inactives show top-dose activity change, negative = inhibition, usual class: inhibitors. actives 0.72% (n = 360,000). HEK-293 ATXN2-luciferase reporter, luminescence, 24 h; note: % is set by controls: 0 for no effect and ±100 for the full control effect; nearly all actives have a fitted effect of over 55% in size
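qHTS (up to 57 uM final) was run with 24 h compound exposure of reporter cells at 37 °C. Each well was multiplexed: SteadyGlo luminescence measured ATXN2-luciferase expression after a fluorogenic Gly-Phe-AFC viability readout (25 uM final).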
A549 tox: counter-screen for Nrf2 inhibitors: cytotoxicity in A549 cells. A549 ARE-Fluc cells, CellTiter-Fluor viability, 18-24 h. Potency, µM (series often up to 46 µM), for inactives: top-dose activity change, negative = cytotoxicity, actives largely listed as inhibitors. actives 0.16% (n = 390,000). AID 504648; note: % is set by controls: 0 for no effect and ±100 for the full control effect
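A549 ARE-Fluc cells in 5% FBS OPTI-MEM, 5000 cells/well, rested 2 h then exposed to compounds in concentration-response for 18-24 h at 37 °C. Viability by CellTiter-Fluor fluorescence (Ex 405/Em 525) after 30 min; luciferase luminescence (BugLite, 15 min, RT) read afterwards.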
TGFb SMAD3 inh: blocks TGF-b signaling; HepG2 CAGA-GFP TGF-b/SMAD3 reporter, GFP fluorescence, 18 h; TGF-beta stimulated, 500 pg/mL final; actives 1.2% (n = 410,000); Potency, µM (top dose mostly 46.1 µM), for the others: at the highest dose activity, negative = inhibition, usual class: inhibitors; note: % is set by controls: 0 for no effect and ±100 for the full control effect; nearly all actives have a fitted effect of over 65% in size
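TGF-beta reporter screen: HEPG2 CAGA-GFP, 1% FBS, 500 pg/mL TGF-beta final, 18 h; per-cell GFP summed per well; curves fitted and categorized by class.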
Nrf2 inh: blocks Nrf2 signaling; A549 ARE-Fluc reporter, luciferase luminescence, 18-24 h; Potency, µM (doses to about 46 µM), for inactives: at the top dose activity change, negative = inhibition, usual class: inhibitors; actives 2.1% (n = 360,000); note: % is set by controls: 0 for no effect and ±100 for the full control effect; nearly all actives have a fitted effect of over 60% in size
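A549 ARE_Fluc cells (5000/well, 5% FBS OPTI-MEM) pre-incubated 2 h, then treated with compounds 18-24 h at 37C/5% CO2 in concentration-response. CellTiter-Fluor viability read first; BugLite luciferase luminescence after 15 min at room temperature gives Nrf2 activity.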
* marks the source's active call; other numbers are inactive results; i = inactive; ? = inconclusive; . = not tested or not shown; [ ] = another dose, or the depositor's remark. A selection: hits, their analogues and other compounds. The true share with any hit is near 3.8%. Calls come from the whole dose curve; as a rule, active = well fitted curve in the direction sought with a large enough effect; inconclusive = small, poorly fitted or top-dose-only effect, or another doubt; inactive = no such curve, though single readings can be large; an effect the other way counts as inactive or inconclusive. Potency is the fitted concentration of half-maximal effect.

SMILES	ATXN viability	HepG2 viability	ATXN2 expr inh	A549 tox	TGFb SMAD3 inh	Nrf2 inh
OC1(c2cccnc2)CCN(Cc2ccc3c(c2)CN(Cc2cccc4nccnc24)CCO3)CC1	i	.	.	.	.	.
O=C(CN1c2ccccc2Sc2ccccc21)NNC(=O)Nc1ccc(Cl)c(Cl)c1	i	13µM*	-10%	-19%	?	?
O=C(NCC1CCCO1)c1ccc(COc2ccc(Br)cc2)cc1 (stereo not drawn)	i	-15%	3%	-3%	-13%	16µM*
COc1cc(/C=N/NC(=O)C(=O)/C=C2\NC3(CCCC3)Cc3ccccc32)ccc1O	?	-2%	-5%	-10%	-10%	-19%
Cn1c(=O)c2c(nc(NNC(=O)C(F)(F)F)n2C)n(C)c1=O	i	12%	22%	0%	-1%	4%
O=C(/C=C/c1ccccc1)c1cc(Br)ccc(=O)c1O	?	-16%	20µM*	?	16µM*	18µM*
O=C(O)CCC1OC(=O)C(O)=C1c1ccccc1 (stereo not drawn)	i	14%	7%	2%	35%	13%
COC(=O)c1ccc(NC(=O)CN(Cc2ccccc2)S(=O)(=O)c2ccc(Cl)cc2)cc1	?	-22%	?	2%	18µM*	?
CC(NC(=O)c1ccc(C23CC4CC(CC(C4)C2)C3)cc1)C(=O)O (stereo not drawn)	i	-4%	.	11%	3%	-7%
Cc1cc(S(=O)(=O)Nc2ccc3[nH]c(=O)sc3c2)ccc1F	.	-22%	.	-1%	-19%	.
CCOC(=O)C1CCCN(Cc2ccc(OC)c(OCc3ccccc3)c2)C1 (stereo not drawn)	i	-34%	-26%	4%	-22%	3%
CNC[C@H](NC[C@@H](NCCCc1ccccc1)c1ccccc1)[C@H](C)O	i	-28%	-3%	-3%	1%	-2%
CCOC(=O)N1CCN(C(=O)c2ccc(N(C)S(=O)(=O)c3ccc(C)cc3)cc2)CC1	i	-28%	-25%	-11%	-21%	23µM*
Cc1ccc2c(cnn2C(=O)CCC(=O)NC2CCCCC2)c1	i	-4%	13%	-2%	-10%	7%
OC(c1ccccc1)(c1nc(/C=C/c2ccccc2)cs1)C(F)(F)F (stereo not drawn)	i	-114%	-36%	.	22µM*	.
CCCCCCCOC(=O)C[N+](C)(C)CCOC1CC2CCC1(C)C2(C)C (stereo not drawn)	?	18µM*	35µM*	1%	?	-11%
COc1cccc(-c2sc3cc(OC)c(OC)cc3c2-c2ccc(OCCN3CCCCC3)cc2)c1	40µM*	13µM*	-21%	?	?	?
COc1cccc(/C=C(\C#N)C(=O)Nc2ccc(NC(C)=O)cc2)c1OC	.	1%	.	-2%	6%	.
CC(C)Oc1ncnc2c1[nH]c1ccccc12	i	-19%	.	-12%	?	8.2µM*
COc1cccc(/C=N/NC(=S)NCCc2ccccc2)c1	i	-11%	-17%	?	25µM*	-19%
O=C1C(=O)c2ccc(-c3ccccc3)cc2-c2ccccc21	5.6µM*	2.5µM*	?	.	?	21µM*
COc1cccc(-c2sc3ccccc3c2-c2ccc(OCCN(C)C)cc2)c1	.	11µM*	22µM*	13%	?	6%
O=C(Nc1nnc(-c2ccco2)s1)c1ccccc1	i	-2%	-31%	-5%[1.84 µM]	1%	?
